# Data: PubChem BioAssay (Tox21)
# Values without a mark were called inactive. Activity calls are given as the source filed them. Calls follow the shape of the dose curve; as a rule, active = well fitted curve in the direction sought with a large enough effect in the repeat runs; inconclusive = weak or mixed curves; inactive = flat fitted curve, though single readings scatter.
# Assay: qHTS assay to test for compound auto fluorescence at 535 nm (green) in HepG2 cells (AID 720675)
# Conditions: green autofluorescence 485/535 nm, 1 h; series mostly up to 91.3 µM
# Excerpt: National Center for Advancing Translational Sciences [NCATS]
# NIH Chemical Genomics Center [NCGC]
# U.S. Environmental Protection Agency [EPA]
# National Institutes of Environmental Health Sciences [NIEHS]
# National Toxicology Program [NTP]
# U.S. Food and Drug Administration [FDA]
# Compound auto fluorescence often interferes with screening of the compound library against various biological targets and signaling pathways. Some of these compounds may have fluorophoric properties. Such properties may interfere with the assay outputs resulting in false positives and/or negatives. To decrease such complications and ensure the compound activities are relevant in terms of biological response, the Tox21 10K compound library was screened for auto fluorescence.
# From the fluorophores used as reporter signals in our screening assays, the auto fluorescence equivalencies of compounds against three fluorophores have been evaluated: Triamterene, Fluorescein and Rose Bengal sodium for blue, green and red fluorescence, respectively. The fluorescence intensities were measured using Excitation/Emission wavelengths at 405/460nm, 485/535nm and 540/590nm for blue, green and red labels, respectively. This assay includes the green fluorescence data.
# Tox21 Assay Protocol Summary:
# 2,000 HepG2 cells in 5 uL of culture medium (MEM containing 10% FBS) per well were dispensed into black wall/clear bottom 1536-well plates using a Multidrop Combi Dispenser (ThermoFisher Scientific, Waltham, MA). The assay plates were incubated overnight at 37 C to allow cell attachment to the well bottom, followed by the transfer of 23 nL compound or DMSO vehicle by a pintool work station (Kalypsys , San Diego, CA). After the assay plates were incubated for 1 hr at 37 C and 5% CO2, fluorescence intensities in the assay plates were measured by an Envision (PerkinElmer, Shelton, CT) plate reader using three labels for measuring blue, green and red fluorescence at […] 460, 535 and 590 nm respectively.
# % is scaled to controls: 0 for no effect and ±100 for the full control effect.
Structure (SMILES),outcome,"fluorescence, % of fluorescein control"
CCCCCc1cccc(=O)o1,inactive,–
O=C[O][Al]([O]C=O)[O]C=O,inactive,–
CCC(C)C(=O)OCCc1ccccc1 (stereo not given),inactive,–
OCC1CCC(CO)CC1 (stereo not given),inactive,–
C/C=C(\C)C(C)=O,inactive,–
NCc1ccc(S(N)(=O)=O)cc1,–,-0.119% [at 18.6 µM]
C=Cc1ccc(C(C)(C)C)cc1,inactive,–
CC(CO)(CO)CO,inactive,–
C=CC(=O)OCC1CCCO1 (stereo not given),inactive,–
CCC(=O)c1c(O)cc(O)cc1O,inactive,–
COC(=O)c1ccccc1C(=O)O,inactive,–
C=C(C)C1CC=C(C)C(=O)C1 (stereo not given),inactive,–
O=C(O)CNC(=O)CNC(=O)CNC(=O)CSC(=O)c1ccccc1,inactive,–
Cc1c(N)cccc1Cl,inactive,–
CC12CCC(C1)C(C)(C)C2O (stereo not given),inactive,–
O=C=NCC1CCCC(CN=C=O)C1 (stereo not given),inactive,–
NCCOCCN,inactive,–
Cc1cccc(Cl)c1,inactive,–
COS(=O)(=O)O,inactive,–
C=CCCCC,inactive,–

Structure (SMILES),outcome,"fluorescence, % of fluorescein control"
COc1ccc2c(c1)c1c3n2CCN(C)C3=NCC1,inactive,–
CC(=O)OC(C)=O,inactive,–
Cc1ccc2c(c1)C(=O)c1ccccc1C2=O,inactive,–
CCOCCOCC,inactive,–
CC1CCc2c(N3CCC(O)CC3)c(F)cc3c(=O)c(C(=O)O)cn1c23 (stereo not given),inactive,–
CCCCOCC(C)O (stereo not given),inactive,–
CCCCCCCCCOC(=O)CCCCC(=O)OCCCCCCC,inactive,–
N[C@@H](CSCCCO)C(=O)O,inactive,–
CCOc1cccc(N)c1,inactive,–
Cc1ccnc(N)c1,inactive,–
CC/C(C)=N\O[Si](C)(O/N=C(\C)CC)O/N=C(\C)CC,inactive,–
CCO[Si](CC)(OCC)OCC,inactive,–
CCCCCCCCCCCCCCCCCC#N,inactive,–
COc1c2occc2c(OC)c2c(=O)cc(C)oc12,–,-0.275% [at 18.6 µM]
CC(S)C(C)S (stereo not given),inactive,–
C[Si]1(C)O[Si](C)(C)O[Si](C)(C)O[Si](C)(C)O[Si](C)(C)O1,inactive,–
CN(C)C(C)(C)CO,inactive,–
CC(=O)O[C@@H]1CC2CCC1(C)C2(C)C (stereo not given in full),inactive,–
CN1C[C@@H]2C[C@H]1CN2c1cc2c(cc1F)c(=O)c(C(=O)O)cn2C1CC1,inactive,–
Cc1c(NC(=O)c2cccnc2)c(=O)n(-c2ccccc2)n1C,–,-0.0361% [at 18.6 µM]
